Growth data for eight molecules are collected here from PubChem BioAssay (NCI).

Holding throughout (assay): NCI-60 one-dose screen, 48 h (100 = growth as untreated, 0 = no growth, -100 = all killed)
Test [1] deals with HCT-15 colon. The note with it: 10 µM unless noted.
For test [2], the system named is HT29 colon. The following applies: 10 µM unless noted.
Test [3] relates to SNB-75 CNS. The note with it: 10 µM unless noted.
In test [4] the test system is SNB-19 CNS. The following applies: 10 µM unless noted.
For test [5], the system named is U251 CNS. The following applies: 10 µM unless noted.
For test [6], the system named is PC-3 prostate. The note with it: 10 µM unless noted.
Test [7] deals with SK-MEL-5 melanoma. The following applies: 10 µM unless noted.
Test [8] concerns UACC-62 melanoma. The note with it: 10 µM unless noted.
Test [9] has as its system LOX IMVI melanoma. The note with it: 10 µM unless noted.
Test [10] has as its system SK-MEL-28 melanoma. The note with it: 10 µM unless noted.
Test [11] has as its system SK-MEL-2 melanoma. The following applies: 10 µM unless noted.
Test [12] concerns EKVX NSCLC. The note with it: 10 µM unless noted.
Test [13] has as its system SN12C renal. The note with it: 10 µM unless noted.
For test [14], the system named is UO-31 renal. The note with it: 10 µM unless noted.
Test [15] concerns TK-10 renal. The following applies: 10 µM unless noted.
Test [16] concerns ACHN renal. The following applies: 10 µM unless noted.
The subject of test [17] is CAKI-1 renal. The note with it: 10 µM unless noted.
Test [18] deals with A498 renal. The following applies: 10 µM.
The subject of test [19] is HL-60(TB) leukemia. The note with it: 10 µM unless noted.
The test system of test [20] is CCRF-CEM leukemia. The note with it: 10 µM unless noted.

The structures appear in SMILES notation. Compounds without any hit were thinned out: in the full panel of roughly 83,000, 20% have a hit.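 Results are percent growth after 48 hours of single-concentration exposure. 100 means growth as in untreated cells, lower positive values show inhibition; negative values down to -100 show cell death.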 A number with no mark means an inactive call. Activity calls are given as the source filed them. How the source made its calls: active means growth percent below 10; inactive means the rest.

As to `CC(=O)OCc1cc[c]([Hg][Cl])o1`, the growth in [1] is 5.8% (active); in test [2], 46%; in test [3], 42.7%; in test [4] it was 45.2%; in test [5] it was 7.54% (active); in test [6], 43.8%. The growth in [7] is 42.6%; in test [8] it was 47.8%; in test [9], -50.5% (active); in test [10], 12.3%; in [11] it was 64.9%; in test [12] it was 78.8%. Besides, the growth in test [13] is 55.9%; in test [14], 83.1%; in test [15], 127%; in test [16], 60.8%; in test [17], 25.9%; in [18], 123%. For the same molecule, the growth in test [19] is -25.1% (active); in [20] it was -20% (active).
In the case of `CC1=C2[C@@H](CC1)[C@]1(C)O[C@@](C(C)C)(C[C@H]1O)[C@H]2OC(=O)C1CC1c1ccccc1` (some centres not stated), the growth in [1] is 89.8%; in test [2], 103%; in [3] it was 88%; in [4], 102%; in test [5], 84.3%; in test [6] it was 56.9%. In addition, the growth in [7] was 85.4%; in test [8], 75.6%; in test [9], 93.3%; in [10] it was 105%; in test [11] it was 87.7%; in test [12], 88%. Also, the growth in [13] was 91.7%; in test [14] it was 74.7%; in test [15] it was 104%; in test [16], 84.2%; in [17], 79.5%; in test [18], 72.7%. The growth in [19] is 80.5%; in test [20], 74.9%.
`CCCCOc1ccc(C(N)Cc2ccccc2)cc1` (configuration not stated): the growth is 84.9% in test [1]; 75.4% in test [2]; 71.2% in [3]; 97% in test [4]; 88.1% in [5]; 79.5% in test [6]. Further, the growth in test [7] was 92.8%; in test [8], 105%; in test [9], 80%; in [10], 105%; in test [11], 107%; in test [12] it was 91.8%. For the same molecule, the growth in test [13] is 95.4%; in [14], 74.6%; in test [15] it was 98%; in test [16], 90.5%; in [17], 84.1%; in [18] it was 65%. Further, the values for the growth in [19] and in test [20] were 84.7% and 98.5%, respectively.
On to `CN(C)CCCOc1ccc2c(c1)c(C(=O)C(=O)NCCO)cn2Cc1ccccc1`, for which the growth was 105% in [1]; 107% in test [2]; 97.4% in [3]; 102% in test [4]; 96.4% in [5]; 105% in test [6]. Further, the growth was 99.8% in test [7]; 100% in test [8]; 93% in test [9]; 118% in test [10]; 114% in test [11]; 102% in test [12]. For the same molecule, the growth was 104% in test [13]; 84% in test [14]; 116% in test [15]; 99.2% in test [16]; 90.5% in [17]; 59.8% in [18]. Further, the growth is 106% in test [19] and 102% in test [20].
On to `COC(=O)[C@@H](C)C[C@H](Cc1ccccc1)NC(=O)c1nc([C@@H](C[C@H](C(C)C)N(C)C(=O)[C@@H](NC(=O)[C@H]2CC(=O)CCN2C)C(C)C)OC(C)=O)sc1C(C)C`, for which the growth is 8.84% (active) in [1]; -9.41% (active) in test [2]; 15.7% in [3]; 21.2% in [4]; 12.1% in [5]; 24.3% in test [6]. Further, the growth in test [7] is -14.3% (active); in test [8], 36.4%; in test [9] it was 14.7%; in test [10], 51.8%; in test [11], 5.7% (active); in [12], 30%. The growth in [13] was 17.5%; in [14], 29.6%; in test [15], 46.5%; in [16], 21.9%; in test [17], 34.6%; in test [19], -36.7% (active). Besides, in test [20], the growth was 9.87% (active).
Regarding `ClCCN(CCCl)c1ccc(/C=N\N=C\c2ccc(N(CCCl)CCCl)cc2)cc1`, the growth in [1] is 37.3%; in test [2] it was 39.3%; in test [3], 72.1%; in [4] it was 69.2%; in test [5], 47.4%; in test [6], 34.3%. Besides, the growth in test [7] was 49.7%; in [8], 24.5%; in [9], 10.7%; in test [10] it was 61.3%; in test [11], 36.7%; in [12], 47.1%. The growth in test [13] was 36.3%; in [14], -16.2% (active); in [15], 47.2%; in test [16] it was 40.1%; in [17], 7.35% (active); in test [18], 75%. The growth in test [20] was 25%.
Turning to `CNCc1cccnc1`, the growth in test [1] was 108%; in test [2] it was 85.7%; in [3], 104%; in [4], 115%; in test [5], 99.6%; in [6] it was 89%. In addition, the growth is 106% in test [7]; 108% in [8]; 98.2% in test [9]; 120% in test [10]; 112% in test [11]; 114% in test [12]. Also, the growth in test [13] was 111%; in [14], 93.9%; in test [15], 113%; in test [16] it was 106%; in test [17] it was 92%; in test [18] it was 104%. In [20], the growth was 96.6%.
As for `C=CCc1cc2c(cc1OCC)OCO2`, the growth in test [1] was 96.5%; in test [2] it was 87.7%; in test [3], 106%; in test [4], 99.7%; in test [5], 107%; in test [6] it was 80.8%. For the same molecule, the growth is 103% in test [7]; 108% in test [8]; 94.2% in test [9]; 102% in test [10]; 104% in test [11]; 91.1% in test [12]. Besides, the growth in [13] is 98.8%; in test [14] it was 95.4%; in [15] it was 92%; in test [16], 111%; in test [17] it was 102%; in [18] it was 91.3%. The figures for the growth in test [19] and in [20] were 98.1% and 106%, respectively.
